# Assay results as given in PubChem BioAssay (NCI).
# Compounds without any hit were thinned out: in the full panel of roughly 83,000, 20% have a hit.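 Cell lines were cultured in 96-well plates, exposed to a single compound concentration, and assessed for percent growth 48 hours later.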 A number with no mark means an inactive call. The source made the active and inactive calls.
# Test system: HCT-116 colon
# Assay: NCI-60 one-dose screen, 48 h (100 = growth as untreated, 0 = no growth, -100 = all killed)
# Settings: 10 µM unless noted
# Method: Growth inhibition of the HCT-116 human tumor cell line is measured as a screen for anti-cancer activity. Cells are grown in 96 well plates and exposed to the test compound for 48 hours. Compounds are tested at a single concentration, which is 10^-5 M for most compounds. The reported endpoint is percent growth (GI% or GIPRCNT), where numbers from 0 - 100% represent growth inhibition, and numbers from -100% - 0 represent cell death. For example, a value of 40 represents 60% growth inhibition. A value of 0 means no net growth occurred over the course of the experiment. A value of -40 indicates 40% of cells at the beginning of the experiment died by the end of the experiment. A value of -100 means all cells are dead at the end of the experiment.
# NCI-60 Human Tumor Cell Lines Screen was performed using the standard one-dose NCI protocol, which is described in more detail at https://dtp.cancer.gov/discovery_development/nci-60/default.htm.
# Compounds with GIPRCNT values below 10 were considered active. Activity score was based on GIPRCNT using the following formula: […]
# Score is 0 for GIPRCNT values of 100 or above, 50 for GIPRCNT values of 0, and 100 for GIPRCNT values of -100.
row,Compound,growth
1,CC(C)(C)CC(C)(C)Nc1c(-c2ccncc2)nc2cnccn12,90.1%
2,CC(C)C(NC(=O)C1(NC(=O)OCc2ccccc2)CCCC1)C(=O)O (stereo not given),97.6%
3,O=C(Nc1cccc2c(O)c(N=Nc3ccc(S(=O)(=O)Nc4nccs4)cc3)cc(N=Nc3ccc(S(=O)(=O)Nc4nccs4)cc3)c12)C(Cl)Cl,71.8%
4,O=C(/C=C/c1cccc(O)c1)c1cccc(-n2cc(-c3ccc4ccccc4c3)[nH]c2=O)c1,-100% (active)
5,COc1cc(-c2n/c(=C\c3c(O)[nH]c4ccc(Cl)cc34)cc3c2=Nc2ccccc2-3)cc(OC)c1OC,-73.5% (active)
6,CCN(CC)Cc1cccc(C(=O)OC)c1,89.9%
7,Cc1c(Cl)cc(-n2c(=O)c3ccccc3c3ccccc3c2=O)cc1Cl,101%
8,CC(CCc1ccc(Cl)c(Cl)c1)NCc1ccc(C(C)(C)C)cc1 (stereo not given),79.1%
9,OC(COc1ccccc1Cl)COc1ccccc1Cl,90.9%
10,Nc1n[nH]c2cc(F)c([C@@H]3Nc4c(F)cc5[nH]ncc5c4[C@H]4C5CCC(C5)[C@@H]34)cc12 (stereo not given in full),-21.2% (active)
11,N#C/C(=C/C=C/c1cccc(Cl)c1)S(=O)c1ccccc1 (stereo not given),-86.3% (active)
12,COC(=O)c1c2c(c(C)[n+]([O-])c1C)C(=O)C(NCc1ccc(F)c(Cl)c1)=CC2=O,0.429% (active)
13,COc1ccc(NC(=O)CSc2nnc(-c3cc(-c4ccccc4)nc4ccccc34)n2-c2ccccc2)cc1,92.6%
14,Cc1c(C)c2c(c(C)c1OCC(=O)O)CC[C@@](C)(CCC[C@@H](C)CCC[C@@H](C)CCCC(C)C)O2,-66.1% [50 µM] (active)
15,COc1ccc(CN2C(=O)C(Cl)=C(Nc3cccc(C(F)(F)F)c3)C2=O)cc1,28.9%
16,C[C@]12CC[C@@H]3c4cc(OC(F)F)c(O)cc4CC[C@H]3[C@@H]1CC[C@@H]2OS(N)(=O)=O,29.8%
17,O=c1[nH]c2ccccc2n1C1CCN(CCOc2ccccc2)CC1,84.7%
18,COC(=O)[C@]12CC[C@@H](C)[C@H](C)[C@@H]1C1=CC[C@@H]3[C@@]4(C)C(C=O)=C[C@@](C)(CO)[C@@H]4[C@H](O)C[C@@]3(C)[C@]1(C)CC2,-81.4% (active)
19,COc1cccc(Nc2nccc(Nc3ccc4[nH]ncc4c3)n2)c1,-87% (active)
20,Cn1c2c(c3ccc(Cl)c(Cl)c31)C(C#N)C1(CCNCC1)NC2=O (stereo not given),13%

row,Compound,growth
1,Cc1ccc2nc(C)c(-c3nnc(SCc4ccc(C#N)cc4)o3)n2c1,91.8%
2,O=c1c2cc(F)ccc2sc2c(NCCCN3CCCC3)nc3ccccc3c12,24.2%
3,CCOC(=O)c1c(/C=C/C(=O)O)nc2ccccc2c1/C=C/c1ccccc1,22.4%
4,O=C(O)CN1C(=O)CCC1=O,115%
5,CCN(CC)CCN1C(=O)c2c(c(C)c3c(oc4cc(O)ccc43)c2C)C1=O,-85% (active)
6,O=c1c2cc(F)ccc2sc2c(NCCN3CCCCC3)nc3ccccc3c12,25.3%
7,COc1cc(/C=C/C(=O)c2cccc(-n3cc(-c4ccccc4)[nH]c3=O)c2)ccc1O,13.5%
8,CCCCCS(=O)(=O)Nc1ccc(C(=O)O)cc1,102%
9,Cc1ccc2nc(NC(=O)CSc3nc(-c4ccccc4)c(C#N)c(=O)n3Cc3ccccc3)sc2c1,95.9%
10,Cc1ccccc1NC(=O)N/C(N)=N/c1nc(C)c(C)s1,21.7%
11,CS(=O)c1cccc(-c2ccc3nc(N)n(-c4ccc(C(F)(F)F)cc4)c(=O)c3c2)c1 (stereo not given),100%
12,CCCCCCN(CCCCCC)c1ccc(/C=C2/SC(=O)N(c3nc(N4CCCC4)nc(N4CCCC4)n3)C2=O)c(C)c1,45.5%
13,CC(=O)c1nc(Nc2ccc(C)cc2)sc1C,90.9%
14,CCCCc1ccc(Nc2ccc(Nc3ccc(CCCC)cc3S(=O)(=O)O)c3c2C(=O)c2ccccc2C3=O)c(S(=O)(=O)O)c1,106%
15,O=S(=O)(O)c1ccc(N/N=C/c2ccccc2Cl)cc1,104%
16,Cn1c(-c2c(N)n(Cc3ccc(C(F)(F)F)cc3)c3nc(C#N)c(C#N)nc23)nc2ccccc21,-29% (active)
17,COc1ccc2oc3c(C)c4c(c(C)c3c2c1)C(=O)N(Cc1ccccc1)C4=O,65.5%
18,CNS(=O)(=O)c1n[nH]nc1-c1cc(C(C)(C)C)c(O)c(C(C)(C)C)c1,94.6%
19,COc1ccc2occ(C3=C(c4c[nH]c5ccccc45)C(=O)N(O)C3=O)c2c1,90.7%
20,COc1cc(C2CC(c3ccc(Nc4ccnc5cc(Cl)ccc45)cc3)=NN2C=O)cc(OC)c1OC (stereo not given),13.5%
